Experimental data as given in PubChem BioAssay AID1159580 (chemical genetic matrix, 2015).
Several values for one entry are separate records, joined by “and”; a condition that tells them apart may be missing. Equal values may be shown once. Hit rate of the full screen: of about 5,500 compounds, about 2,000 (36%) were called active. About 18% were inconclusive and are not listed. Rule as the data show it: active = normalized growth mostly below about 0.91 (no sharp cut-off); inconclusive = no clear call, values can overlap the other calls; inactive = mostly above about 0.92. The list shows a part of the results.

Test: chemical genetic growth profiling, strain panel (AID 1159580);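 also: tested at 20 µM; growth read once vehicle control cultures reached saturation at 30 °C; 1 = growth at the plate median or of vehicle wells; lower values mean less growth of the strain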
Settings: S. cerevisiae deletion strains, growth OD

Measured: normalized growth

COc1cc(O)c(C(C)=O)c(OC)c1
inactive: locus YAL013W, strain DEP1, stronger effect = lower value 1.02 | locus YAL021C, strain ccr4, stronger effect = lower value 1.01 | locus YAL026C, strain drs2, stronger effect = lower value 0.968 | locus YAL030W, strain snc1, stronger effect = lower value 1 | locus YBL061C, strain skt5, stronger effect = lower value 0.992 | locus YBR009C, strain hhf1, stronger effect = lower value 0.957 | locus YBR021W, strain FUR4, stronger effect = lower value 1.02 | locus YBR023C, strain chs3, stronger effect = lower value 0.995 | locus YBR171W, strain sec66, stronger effect = lower value 0.993 | locus YBR229C, strain ROT2, stronger effect = lower value 1.01 | locus YBR231C, strain swc5, stronger effect = lower value 0.994 | locus YBR279W, strain paf1, stronger effect = lower value 1 | locus YCL011C, strain gbp2, stronger effect = lower value 0.99 | locus YCL016C, strain dcc1, stronger effect = lower value 1.01 | locus YCL029C, strain bik1, stronger effect = lower value 1.01 | locus YCL061C, strain MRC1, stronger effect = lower value 0.965 | locus YCL069W, strain vba3, stronger effect = lower value 1 | locus YCR088W, strain abp1, stronger effect = lower value 0.993 | locus YDL005C, strain med2, stronger effect = lower value 1.03 | locus YDL035C, strain GPR1, stronger effect = lower value 1.04 | locus YDL040C, strain nat1, stronger effect = lower value 0.999 | locus YDL074C, strain BRE1, stronger effect = lower value 1.04 | locus YDL101C, strain DUN1, stronger effect = lower value 1.01 | locus YDL134C, strain PPH21, stronger effect = lower value 0.999 | locus YDL185W, strain tfp1, stronger effect = lower value 0.992 | locus YDL192W, strain arf1, stronger effect = lower value 1.01 | locus YDR001C, strain nth1, stronger effect = lower value 0.996 | locus YDR069C, strain doa4, stronger effect = lower value 1.03 | locus YDR101C, strain arx1, stronger effect = lower value 1 | locus YDR137W, strain rgp1, stronger effect = lower value 1.03 | locus YDR150W, strain NUM1, stronger effect = lower value 0.982 | locus YDR159W, strain sac3, stronger effect = lower value 0.936 | locus YDR162C, strain NBP2, stronger effect = lower value 1.05 | locus YDR297W, strain sur2, stronger effect = lower value 1.01 | locus YDR318W, strain mcm21, stronger effect = lower value 1 | locus YDR334W, strain swr1, stronger effect = lower value 1 | locus YDR335W, strain msn5, stronger effect = lower value 1.01 | locus YDR388W, stronger effect = lower value 1 | locus YDR392W, strain spt3, stronger effect = lower value 0.842 | locus YDR502C, strain sam2, stronger effect = lower value 0.983 | locus YEL003W, strain gim4, stronger effect = lower value 0.984 | locus YEL037C, strain rad23, stronger effect = lower value 0.998 | locus YEL061C, strain CIN8 (second series), stronger effect = lower value 1 | locus YEL061C, strain CIN8, stronger effect = lower value 1.01 | locus YER015W, strain faa2, stronger effect = lower value 1.01 | locus YER016W, strain bim1, stronger effect = lower value 1 | locus YER110C, stronger effect = lower value 0.982 | locus YER111C, strain swi4, stronger effect = lower value 1 | locus YER155C, strain BEM2, stronger effect = lower value 1.01 | locus YER167W, strain BCK2, stronger effect = lower value 1.01 | locus YFR010W, strain ubp6, stronger effect = lower value 0.999 | locus YGL078C, strain dbp3, stronger effect = lower value 0.991 | locus YGL086W, strain mad1, stronger effect = lower value 0.988 | locus YGL167C, strain pmr1, stronger effect = lower value 1.01 | locus YGL173C, strain kem1, stronger effect = lower value 0.988 | locus YGL227W, strain vid30, stronger effect = lower value 0.997 | locus YGL240W, strain doc1, stronger effect = lower value 0.916 | locus YGL248W, strain PDE1, stronger effect = lower value 0.996 | locus YGL253W, strain hxk2, stronger effect = lower value 0.984 | locus YGR078C, strain PAC10, stronger effect = lower value 0.989 | locus YGR135W, strain pre9, stronger effect = lower value 0.957 | locus YGR252W, strain gcn5, stronger effect = lower value 0.921 | locus YHR013C, strain ard1, stronger effect = lower value 1.01 | locus YHR027C, strain rpn1, stronger effect = lower value 1.01 | locus YHR030C, strain SLT2, stronger effect = lower value 1.01 and 0.966 | locus YHR079C, strain IRE1 (second series), stronger effect = lower value 1 | locus YHR079C, strain IRE1, stronger effect = lower value 0.965 | locus YHR094C, strain hxt1, stronger effect = lower value 0.993 | locus YHR129C, strain ARP1, stronger effect = lower value 1.02 | locus YHR142W, strain chs7, stronger effect = lower value 0.929 | locus YHR200W, strain rpn10, stronger effect = lower value 0.98 | locus YIL066C, strain RNR3, stronger effect = lower value 1.02 | locus YIL073C, strain SPO22, stronger effect = lower value 0.967 | locus YIL125W, strain kgd1, stronger effect = lower value 1 | locus YIR030C, strain dcg1, stronger effect = lower value 0.997 | locus YJL092W, strain hpr5, stronger effect = lower value 0.992 | locus YJL095W, strain BCK1 (second series), stronger effect = lower value 0.996 | locus YJL095W, strain BCK1, stronger effect = lower value 1.02 and 0.967 | locus YJL115W, strain asf1, stronger effect = lower value 1.01 | locus YJL129C, strain trk1, stronger effect = lower value 0.995 | locus YJL134W, strain LCB3, stronger effect = lower value 1 | locus YJL154C, strain vps35, stronger effect = lower value 1.01 | locus YJL164C, strain tpk1, stronger effect = lower value 0.976 | locus YJL166W, strain qcr8, stronger effect = lower value 0.978 | locus YJL168C, strain set2, stronger effect = lower value 0.993
active: locus YDR195W, strain ref2 1.16 [resistant] | locus YER155C, strain BEM2 (second series), stronger effect = lower value 0.8
